From the supplement of paper PMC8728848
The sample as a whole holds a higher share of the strongest signals than the screen did.

Assays:
Test in all cases: glycan array binding signal (z-score within array); higher = stronger binding
Settings in all cases: glycan notation: IUPAC condensed, linker removed
[1] = biological target: Fuc(a1-2)Gal(b1-3)GalNAc(b1-3)Gal
Method in brief: (§1)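 The binding signal is a Z-score computed within each array and averaged over linkers. Arrays of the same protein sequence at different concentrations or buffers were also averaged together. Data originate from 3228 arrays in the Consortium for Functional Glycomics database, kept only where the protein sequence was available.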

[2] = biological target: Fuc(a1-2)Gal(b1-3)GlcNAc(b1-2)Man(a1-3)[Fuc(a1-2)Gal(b1-3)GlcNAc(b1-2)Man(a1-6)]Man(b1-4)GlcNAc(b1-4)GlcNAc
Method in brief: as §1

[3] = biological target: Fuc(a1-2)Gal(b1-4)[Fuc(a1-3)]GlcNAc(b1-3)GalNAc
Method in brief: as §1

[4] = biological target: Fuc(a1-2)Gal6S(b1-3)GlcNAc
Method in brief: as §1

[5] = biological target: Fuc(a1-2)[Gal(a1-3)]Gal(b1-4)GlcNAc(b1-6)GalNAc
Method in brief: as §1

[6] = biological target: Fuc(a1-2)[GalNAc(a1-3)]Gal(b1-3)GlcNAc(b1-2)Man(a1-3)[Fuc(a1-2)[GalNAc(a1-3)]Gal(b1-3)GlcNAc(b1-2)Man(a1-6)]Man(b1-4)GlcNAc(b1-4)GlcNAc
Method in brief: as §1

[7] = biological target: Fuc(a1-2)[GalNAc(a1-3)]Gal(b1-3)GlcNAc(b1-3)GalNAc
Method in brief: as §1

[8] = biological target: Fuc(a1-2)[GalNAc(a1-3)]Gal(b1-4)Glc
Method in brief: as §1

[9] = biological target: Fuc(a1-2)[GalNAc(a1-3)]Gal(b1-4)GlcNAc(b1-3)Gal(b1-4)GlcNAc
Method in brief: as §1

[10] = biological target: Fuc(a1-2)[GalNAc(a1-3)]Gal(b1-4)[Fuc(a1-3)]GlcNAc(b1-3)GalNAc
Method in brief: as §1

[11] = biological target: Fuc(a1-3)[Gal(b1-4)]GlcNAc(b1-4)Gal(b1-4)[Fuc(a1-3)]GlcNAc
Method in brief: as §1

[12] = biological target: Fuc(a1-3)[Gal(b1-4)]GlcNAc(b1-6)GalNAc
Method in brief: as §1

[13] = biological target: Fuc(a1-3)[Gal(b1-4)]GlcNAc6S
Method in brief: as §1

Gal(a1-2)Gal = biological target: Gal(a1-2)Gal
Method in brief: as §1

[14] = biological target: Gal(a1-3)Gal(b1-3)GlcNAc(b1-2)Man(a1-3)[Gal(a1-3)Gal(b1-3)GlcNAc(b1-2)Man(a1-6)]Man(b1-4)GlcNAc(b1-4)GlcNAc
Method in brief: as §1

Gal(a1-3)Gal(b1-4)GlcNAc = biological target: Gal(a1-3)Gal(b1-4)GlcNAc
Method in brief: as §1

Gal(b1-3)Gal = biological target: Gal(b1-3)Gal
Method in brief: as §1

[15] = biological target: Gal(b1-3)GlcNAc(b1-2)Man(a1-3)[GlcNAc(b1-4)][Gal(b1-3)GlcNAc(b1-2)Man(a1-6)]Man(b1-4)GlcNAc(b1-4)GlcNAc
Method in brief: as §1

[16] = biological target: Gal(b1-3)[GlcNAc(b1-6)]GalNAc
Method in brief: as §1

[17] = biological target: Gal(b1-4)GlcNAc(b1-3)Gal(b1-4)GlcNAc
Method in brief: as §1

[18] = biological target: Gal(b1-4)GlcNAc(b1-3)GalNAc
Method in brief: as §1

Gal6S(b1-4)Glc = biological target: Gal6S(b1-4)Glc
Method in brief: as §1

[19] = biological target: GalNAc(a1-3)GalNAc(b1-3)Gal(a1-4)Gal(b1-4)Glc
Method in brief: as §1

[20] = biological target: GalNAc(b1-3)Gal(a1-4)Gal(b1-4)GlcNAc(b1-3)Gal(b1-4)Glc
Method in brief: as §1

GalNAc6S(b1-4)GlcNAc = biological target: GalNAc6S(b1-4)GlcNAc
Method in brief: as §1

[21] = biological target: GlcNAc(a1-4)Gal(b1-4)GalNAc
Method in brief: as §1

[22] = biological target: GlcNAc(a1-4)Gal(b1-4)GlcNAc(b1-3)Gal(b1-4)[Fuc(a1-3)]GlcNAc(b1-3)Gal(b1-4)[Fuc(a1-3)]GlcNAc
Method in brief: as §1

[23] = biological target: GlcNAc(b1-3)Gal(b1-4)GlcNAc
Method in brief: as §1

[24] = biological target: GlcNAc(b1-3)Gal(b1-4)GlcNAc(b1-3)Gal(b1-4)GlcNAc
Method in brief: as §1

GlcNAc(b1-6)GalNAc = biological target: GlcNAc(b1-6)GalNAc
Method in brief: as §1

Kdn(a2-3)Gal(b1-4)Glc = biological target: Kdn(a2-3)Gal(b1-4)Glc
Method in brief: as §1

[25] = biological target: Kdn(a2-3)Gal(b1-4)[Fuc(a1-3)]GlcNAc
Method in brief: as §1

Man(a1-3)[Man(a1-6)]Man = biological target: Man(a1-3)[Man(a1-6)]Man
Method in brief: as §1

[26] = biological target: Neu5Ac(a2-3)Gal(b1-3)GlcNAc(b1-3)GalNAc
Method in brief: as §1

[27] = biological target: Neu5Ac(a2-3)Gal(b1-4)[Fuc(a1-3)]GlcNAc(b1-3)Gal(b1-4)[Fuc(a1-3)]GlcNAc(b1-3)Gal(b1-4)[Fuc(a1-3)]GlcNAc
Method in brief: as §1

[28] = biological target: Neu5Ac(a2-3)Gal(b1-4)[Fuc(a1-3)]GlcNAc(b1-3)GalNAc
Method in brief: as §1

[29] = biological target: Neu5Ac(a2-3)Gal6S(b1-4)[Fuc(a1-3)]GlcNAc
Method in brief: as §1

Neu5Ac(a2-6)Gal(b1-4)Glc = biological target: Neu5Ac(a2-6)Gal(b1-4)Glc
Method in brief: as §1

[30] = biological target: Neu5Ac(a2-6)Gal(b1-4)GlcNAc(b1-2)Man(a1-6)[Gal(b1-4)GlcNAc(b1-2)Man(a1-3)]Man(b1-4)GlcNAc(b1-4)GlcNAc
Method in brief: as §1

[31] = biological target: Neu5Ac(a2-6)Gal(b1-4)GlcNAc(b1-2)Man(a1-6)[Man(a1-3)]Man(b1-4)GlcNAc(b1-4)GlcNAc
Method in brief: as §1

[32] = biological target: Neu5Ac(a2-8)Neu5Ac(a2-3)[Gal(b1-3)GalNAc(b1-4)]Gal(b1-4)Glc
Method in brief: as §1

[33] = biological target: Neu5Ac(a2-8)Neu5Ac(a2-8)Neu5Ac(a2-8)Neu5Ac(a2-3)[GalNAc(b1-4)]Gal(b1-4)Glc
Method in brief: as §1

[34] = biological target: Neu5Ac9Ac(a2-3)Gal(b1-3)GlcNAc
Method in brief: as §1

B1: PitA (Streptococcus oralis), G3F8D8 (protein)
chain: MNIRFDFKKVQIIARRLVTLLAILFLCAPISLLNADSTTEPQTTLHKTITPISGQDDKYELSLDITSKLGTETQTDPLDVVLVADLSGSMQNQDVQSFDGRTISRIDALKNTLRGTNGRKGLIDTILSNSNNRLSMVGFGGKIDNKKVDQYWDGNKWRLFRPYWPYERMTKYYDGVSPWDDANTILGWSNNARAAKTAVYNMSIAGGNSIGTESGIGTGTNIGAGLTLANQLMGSARSNAKKVVILLSDGFANMVYDANGYTIYNYNNEDPNIETAPQWFWDRLNNNLNSLSYSLAPTLDGFYSIKFRYSNNVDSITSLQYYMRQHNASIPNEIFSANDEDQLRDSFKDITDKILPLGIHHVSIKDVLSKYVQLLPNGSSEFRVVKEKDGSSEILIENQVTFDTKTTSEGLVEVTAKFSPNYSLEDGARYVLKFTVTSSQEALDAIAGDKKLEAGDAEGSDVNKLYSNKGASVTYSYGIGNSQTKTKEYSDNPTFKPSDPLTVPVEVEWQGVTGARTVITADQPSNVELKLVQKNKNGGSDNQDYRKTNVNVSKNVSNETRNFEKVAKGYQYDLIAPDVPAFTKEIKNVGTESKPSFKVIYKQLPSLTIKKVLEAENNLNKEFRIKVKLTSPDSKPLNGTFGEITVVNGEAEIRVEKRKRWEGILSYLPRGTHYKVEEEAASTNGYHVTYENQEGDLNKDETSIVTNHKLPSLSVTKKVTGVFANLLKSFKITINIRDAQNSPLNGTYTATVNNKRTPLQFTNGRASIDLNKDQTIKIYGLPLDSHYTVEEESNSSRGYQVSYENQEGKLDGDKSATVTNNKNSVPETGVDFLSSTLMLGIILPLGGIFFTILLGYLVVHRRK
Q: What does the source list for B1?
A: glycan array binding signal (z-score) [1]: 10.3; glycan array binding signal (z-score) [2]: 0.06; glycan array binding signal (z-score) [3]: 7.27; glycan array binding signal (z-score) [4]: -0.656; glycan array binding signal (z-score) [5]: 0.131; glycan array binding signal (z-score) [6]: -0.473; glycan array binding signal (z-score) [7]: 4.75; glycan array binding signal (z-score) [8]: -0.125; glycan array binding signal (z-score) [9]: -0.715; glycan array binding signal (z-score) [10]: 5.3; glycan array binding signal (z-score) [11]: 0.05; glycan array binding signal (z-score) [12]: 4.67; glycan array binding signal (z-score) [13]: 0.782; glycan array binding signal (z-score) (Gal(a1-2)Gal): -0.212; glycan array binding signal (z-score) [14]: 3.83; glycan array binding signal (z-score) (Gal(a1-3)Gal(b1-4)GlcNAc): -0.128; glycan array binding signal (z-score) (Gal(b1-3)Gal): -0.7; glycan array binding signal (z-score) [15]: 1.74; glycan array binding signal (z-score) [16]: -0.437; glycan array binding signal (z-score) [17]: -0.586; glycan array binding signal (z-score) [18]: -0.575; glycan array binding signal (z-score) (Gal6S(b1-4)Glc): -0.151; glycan array binding signal (z-score) [19]: -0.395; glycan array binding signal (z-score) [20]: 0.654; glycan array binding signal (z-score) (GalNAc6S(b1-4)GlcNAc): 0.019; glycan array binding signal (z-score) [21]: 5.14; glycan array binding signal (z-score) [22]: 3.75; glycan array binding signal (z-score) [23]: -0.199; glycan array binding signal (z-score) [24]: -0.259; glycan array binding signal (z-score) (GlcNAc(b1-6)GalNAc): 0.138; glycan array binding signal (z-score) (Kdn(a2-3)Gal(b1-4)Glc): -0.512; glycan array binding signal (z-score) [25]: 1.05; glycan array binding signal (z-score) (Man(a1-3)[Man(a1-6)]Man): -0.627; glycan array binding signal (z-score) [26]: -0.148; glycan array binding signal (z-score) [27]: 0.263; glycan array binding signal (z-score) [28]: 3.68; glycan array binding signal (z-score) [29]: -0.322; glycan array binding signal (z-score) (Neu5Ac(a2-6)Gal(b1-4)Glc): -0.522; glycan array binding signal (z-score) [30]: -0.302; glycan array binding signal (z-score) [31]: 0.537; glycan array binding signal (z-score) [32]: -0.463; glycan array binding signal (z-score) [33]: 0.179; glycan array binding signal (z-score) [34]: -0.641
